The supplement of paper PMC10849652
Of roughly 7,900 targets only a part is listed; those with a hit were picked by preference. About 0.6% of all pairs of compound and target were hits. Unmarked numbers belong to inactive results.

Legend:
Test in all cases: log2 fold change, soluble protein after heating vs DMSO (PISA); higher = thermal stabilisation; K562 cells, 10 uM, 30 min; active = over 0.2 and 3.5 SD of the protein, either way, in both replicates (recomputed)
[1] = compound: COC1=CC=C(C=C1)CN2C=CC3=C2C=C(C=C3)C(=O)NO
In short: (§1)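 Quantification of soluble protein used TMTpro 16plex LC-MS/MS, with channel sums equalised. Samples were the supernatant after 21,000xg for 90 min of pooled aliquots from K562 cells (2×10^6 cells/mL) treated with 10 μM compound for 30 min, heated for 3 min over 48°C-58°C, and extracted in PBS with 0.5% NP-40 at 4°C. Values, from duplicates, describe thermal stability against control samples on a log2 fold-change scale.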

filanesib = compound: CON(C)C(=O)N1N=C(c2cc(F)ccc2F)S[C@@]1(CCCN)c1ccccc1 [filanesib]
In short: as §1

zotarolimus = compound: CO[C@H]1C[C@@H]2CC[C@@H](C)[C@@](O)(O2)C(=O)C(=O)N2CCCC[C@H]2C(=O)O[C@H]([C@H](C)C[C@@H]2CC[C@H](n3cnnn3)[C@H](OC)C2)CC(=O)[C@H](C)/C=C(\C)[C@@H](O)[C@@H](OC)C(=O)[C@H](C)C[C@H](C)/C=C/C=C/C=C/1C [zotarolimus]
In short: as §1

idasanutlin = compound: COc1cc(C(=O)O)ccc1NC(=O)[C@@H]1N[C@@H](CC(C)(C)C)[C@](C#N)(c2ccc(Cl)cc2F)[C@H]1c1cccc(Cl)c1F [idasanutlin]
In short: as §1

alisertib = compound: COc1cc(Nc2ncc3c(n2)-c2ccc(Cl)cc2C(c2c(F)cccc2OC)=NC3)ccc1C(=O)O [alisertib]
In short: as §1

[2] = compound: COc1cc2nc(-c3cc(F)ccc3O)nc(N[C@@H]3CNC[C@H]3C(C)(C)O)c2cc1OC
In short: as §1

gefitinib = compound: COc1cc2ncnc(Nc3ccc(F)c(Cl)c3)c2cc1OCCCN1CCOCC1 [gefitinib]
In short: as §1

[3] = compound: COc1cccc2cc(-c3nc([C@H]4CC[C@H](C(=O)O)CC4)n4ncnc(N)c34)[nH]c12
In short: as §1

lapatinib = compound: CS(=O)(=O)CCNCc1ccc(-c2ccc3ncnc(Nc4ccc(OCc5cccc(F)c5)c(Cl)c4)c3c2)o1 [lapatinib]
In short: as §1

pictilisib = compound: CS(=O)(=O)N1CCN(Cc2cc3nc(-c4cccc5[nH]ncc45)nc(N4CCOCC4)c3s2)CC1 [pictilisib]
In short: as §1

[4] = compound: CS(=O)(=O)c1ccc(-c2cnc(N)c(C(=O)Nc3ccccc3)n2)cc1
In short: as §1

crizotinib = compound: C[C@@H](Oc1cc(-c2cnn(C3CCNCC3)c2)cnc1N)c1c(Cl)ccc(F)c1Cl [crizotinib]
In short: as §1

[5] = compound: C[C@@H]1COCCN1C2=NC(=NC(=C2)C3(CC3)S(=O)(=O)C)C4=C5C=CNC5=CC=C4
In short: as §1

[6] = compound: C[C@H](C1=CC=C(C=C1)C(=O)NC2=C3C=CNC3=NC=C2)N
In short: as §1

duvelisib = compound: C[C@H](Nc1ncnc2nc[nH]c12)c1cc2cccc(Cl)c2c(=O)n1-c1ccccc1 [duvelisib]
In short: as §1

gandotinib = compound: Cc1cc(Nc2cc(CN3CCOCC3)c3nc(C)c(Cc4ccc(Cl)cc4F)n3n2)n[nH]1 [gandotinib]
In short: as §1

tozasertib = compound: Cc1cc(Nc2cc(N3CCN(C)CC3)nc(Sc3ccc(NC(=O)C4CC4)cc3)n2)n[nH]1 [tozasertib]
In short: as §1

[7] = compound: Cc1cc(SCc2sc(-c3ccc(C(F)(F)F)cc3)nc2C)ccc1OCC(=O)O
In short: as §1

doramapimod = compound: Cc1ccc(-n2nc(C(C)(C)C)cc2NC(=O)Nc2ccc(OCCN3CCOCC3)c3ccccc23)cc1 [doramapimod]
In short: as §1

ispinesib = compound: Cc1ccc(C(=O)N(CCCN)[C@@H](c2nc3cc(Cl)ccc3c(=O)n2Cc2ccccc2)C(C)C)cc1 [ispinesib]
In short: as §1

UniProt P31323, sequence (P31323 whole entry, looked up): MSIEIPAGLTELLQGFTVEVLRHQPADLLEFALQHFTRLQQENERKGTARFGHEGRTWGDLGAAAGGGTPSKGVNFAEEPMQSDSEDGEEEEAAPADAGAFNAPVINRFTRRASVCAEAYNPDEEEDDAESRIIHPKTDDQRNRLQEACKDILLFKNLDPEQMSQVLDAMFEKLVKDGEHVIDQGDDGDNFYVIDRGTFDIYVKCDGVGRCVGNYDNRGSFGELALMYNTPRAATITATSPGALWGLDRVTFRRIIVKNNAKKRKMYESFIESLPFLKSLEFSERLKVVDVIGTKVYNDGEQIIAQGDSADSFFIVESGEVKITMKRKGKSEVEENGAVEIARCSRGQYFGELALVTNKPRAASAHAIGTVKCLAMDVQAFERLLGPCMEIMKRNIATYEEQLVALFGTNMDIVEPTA
UniProt Q9H300, sequence (Q9H300 whole entry, looked up): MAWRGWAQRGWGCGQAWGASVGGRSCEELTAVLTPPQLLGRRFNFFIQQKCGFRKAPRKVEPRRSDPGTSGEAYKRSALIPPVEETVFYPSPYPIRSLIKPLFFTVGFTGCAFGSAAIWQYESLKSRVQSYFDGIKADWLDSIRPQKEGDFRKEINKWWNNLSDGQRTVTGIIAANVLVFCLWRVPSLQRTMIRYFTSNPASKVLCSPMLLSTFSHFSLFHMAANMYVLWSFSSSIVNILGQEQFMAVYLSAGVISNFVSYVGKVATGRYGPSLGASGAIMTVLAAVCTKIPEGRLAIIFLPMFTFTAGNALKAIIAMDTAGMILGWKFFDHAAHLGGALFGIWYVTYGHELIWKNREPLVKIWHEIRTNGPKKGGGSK
UniProt Q9NR12, sequence (Q9NR12 whole entry, looked up): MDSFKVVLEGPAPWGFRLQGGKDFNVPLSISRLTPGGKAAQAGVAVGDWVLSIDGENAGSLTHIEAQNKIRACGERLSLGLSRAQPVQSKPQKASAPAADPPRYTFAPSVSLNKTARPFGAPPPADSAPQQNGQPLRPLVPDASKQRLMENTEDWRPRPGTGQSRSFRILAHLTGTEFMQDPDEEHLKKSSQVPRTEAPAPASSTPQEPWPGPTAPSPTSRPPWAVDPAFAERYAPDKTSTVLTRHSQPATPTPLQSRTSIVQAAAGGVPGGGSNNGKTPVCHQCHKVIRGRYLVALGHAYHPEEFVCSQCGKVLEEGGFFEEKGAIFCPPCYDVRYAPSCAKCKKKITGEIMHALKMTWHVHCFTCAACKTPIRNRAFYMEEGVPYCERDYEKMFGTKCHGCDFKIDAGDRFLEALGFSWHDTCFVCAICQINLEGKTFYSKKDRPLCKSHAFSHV
UniProt Q10713, sequence (Q10713 whole entry, looked up): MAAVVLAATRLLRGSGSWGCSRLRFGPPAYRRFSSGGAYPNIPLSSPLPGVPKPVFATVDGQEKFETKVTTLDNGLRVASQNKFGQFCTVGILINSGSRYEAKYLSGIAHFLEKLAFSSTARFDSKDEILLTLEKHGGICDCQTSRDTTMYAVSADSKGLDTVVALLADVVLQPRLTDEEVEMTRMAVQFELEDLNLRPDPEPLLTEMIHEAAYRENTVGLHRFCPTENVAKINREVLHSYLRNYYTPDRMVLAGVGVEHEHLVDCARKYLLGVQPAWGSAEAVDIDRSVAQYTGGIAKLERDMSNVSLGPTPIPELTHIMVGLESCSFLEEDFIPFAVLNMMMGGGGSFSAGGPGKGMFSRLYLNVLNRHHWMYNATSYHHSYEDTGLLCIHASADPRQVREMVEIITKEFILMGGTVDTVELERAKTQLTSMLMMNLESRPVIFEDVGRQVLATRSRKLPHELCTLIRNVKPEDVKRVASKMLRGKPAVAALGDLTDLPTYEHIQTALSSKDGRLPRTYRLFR
UniProt Q9NW08, sequence (Q9NW08 whole entry, looked up): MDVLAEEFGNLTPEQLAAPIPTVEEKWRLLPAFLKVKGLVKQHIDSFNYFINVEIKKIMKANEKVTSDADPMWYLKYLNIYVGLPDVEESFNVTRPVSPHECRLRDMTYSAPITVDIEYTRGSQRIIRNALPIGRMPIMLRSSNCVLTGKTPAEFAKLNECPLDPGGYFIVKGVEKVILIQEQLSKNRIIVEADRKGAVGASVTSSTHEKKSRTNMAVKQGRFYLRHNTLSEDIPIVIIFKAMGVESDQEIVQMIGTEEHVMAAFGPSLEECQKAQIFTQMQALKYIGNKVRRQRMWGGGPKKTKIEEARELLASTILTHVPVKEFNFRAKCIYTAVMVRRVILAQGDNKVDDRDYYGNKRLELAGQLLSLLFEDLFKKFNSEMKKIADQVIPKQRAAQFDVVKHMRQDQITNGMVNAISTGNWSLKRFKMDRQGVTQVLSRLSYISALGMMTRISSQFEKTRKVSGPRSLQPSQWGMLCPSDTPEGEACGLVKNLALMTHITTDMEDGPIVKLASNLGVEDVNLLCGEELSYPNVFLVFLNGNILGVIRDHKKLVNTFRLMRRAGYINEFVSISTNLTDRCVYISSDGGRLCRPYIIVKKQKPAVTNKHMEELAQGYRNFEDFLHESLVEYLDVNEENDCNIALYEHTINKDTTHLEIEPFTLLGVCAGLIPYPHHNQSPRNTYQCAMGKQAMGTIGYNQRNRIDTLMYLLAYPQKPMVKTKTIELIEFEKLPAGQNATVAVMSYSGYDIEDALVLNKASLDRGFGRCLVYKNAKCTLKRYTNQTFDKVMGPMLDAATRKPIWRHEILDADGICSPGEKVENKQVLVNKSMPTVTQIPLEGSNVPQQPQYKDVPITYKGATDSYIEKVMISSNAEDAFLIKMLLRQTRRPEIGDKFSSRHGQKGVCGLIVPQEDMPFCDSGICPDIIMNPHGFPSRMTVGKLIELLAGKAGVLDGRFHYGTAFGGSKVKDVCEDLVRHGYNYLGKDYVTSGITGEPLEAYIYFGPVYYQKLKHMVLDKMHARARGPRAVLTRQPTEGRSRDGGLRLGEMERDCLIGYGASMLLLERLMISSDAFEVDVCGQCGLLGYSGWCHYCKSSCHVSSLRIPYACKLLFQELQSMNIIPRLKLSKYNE
UniProt Q15004, sequence (Q15004 whole entry, looked up): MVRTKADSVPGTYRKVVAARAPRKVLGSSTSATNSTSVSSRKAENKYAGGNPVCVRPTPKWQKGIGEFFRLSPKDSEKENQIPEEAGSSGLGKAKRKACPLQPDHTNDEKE
UniProt Q9Y244, sequence (Q9Y244 whole entry, looked up): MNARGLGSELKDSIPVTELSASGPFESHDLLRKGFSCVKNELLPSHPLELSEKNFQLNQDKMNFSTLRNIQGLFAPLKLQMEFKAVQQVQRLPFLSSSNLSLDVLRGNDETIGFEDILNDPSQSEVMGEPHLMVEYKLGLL
UniProt P29590, sequence (P29590 whole entry, looked up): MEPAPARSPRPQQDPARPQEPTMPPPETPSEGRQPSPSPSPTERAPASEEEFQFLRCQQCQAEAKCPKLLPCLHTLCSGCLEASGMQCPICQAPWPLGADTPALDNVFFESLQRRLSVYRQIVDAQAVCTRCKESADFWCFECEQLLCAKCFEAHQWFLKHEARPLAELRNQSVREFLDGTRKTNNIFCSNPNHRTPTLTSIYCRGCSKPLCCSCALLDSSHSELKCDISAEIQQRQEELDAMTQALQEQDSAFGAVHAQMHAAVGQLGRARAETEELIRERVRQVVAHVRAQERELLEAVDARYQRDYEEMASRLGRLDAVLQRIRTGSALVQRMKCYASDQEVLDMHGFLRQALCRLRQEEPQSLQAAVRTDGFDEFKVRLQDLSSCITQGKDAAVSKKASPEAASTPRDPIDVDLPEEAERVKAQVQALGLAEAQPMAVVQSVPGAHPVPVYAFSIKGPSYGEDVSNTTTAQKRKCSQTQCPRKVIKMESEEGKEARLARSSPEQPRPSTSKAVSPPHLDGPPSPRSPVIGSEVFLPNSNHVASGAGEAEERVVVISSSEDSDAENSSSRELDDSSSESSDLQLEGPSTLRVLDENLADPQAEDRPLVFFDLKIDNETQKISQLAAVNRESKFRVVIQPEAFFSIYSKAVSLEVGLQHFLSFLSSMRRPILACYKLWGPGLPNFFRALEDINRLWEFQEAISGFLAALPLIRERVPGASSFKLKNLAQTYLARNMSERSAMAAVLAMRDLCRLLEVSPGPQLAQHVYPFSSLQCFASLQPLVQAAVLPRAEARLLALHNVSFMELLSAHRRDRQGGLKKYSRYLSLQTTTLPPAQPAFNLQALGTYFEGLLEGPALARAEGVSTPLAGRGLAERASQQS
UniProt O95997, sequence (O95997 whole entry, looked up): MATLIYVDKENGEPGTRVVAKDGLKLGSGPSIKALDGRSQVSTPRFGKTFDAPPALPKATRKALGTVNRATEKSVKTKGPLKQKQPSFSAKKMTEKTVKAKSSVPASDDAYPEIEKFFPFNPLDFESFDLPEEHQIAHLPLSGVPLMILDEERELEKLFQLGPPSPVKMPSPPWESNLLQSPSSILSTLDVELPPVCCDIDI
UniProt Q15121, sequence (Q15121 whole entry, looked up): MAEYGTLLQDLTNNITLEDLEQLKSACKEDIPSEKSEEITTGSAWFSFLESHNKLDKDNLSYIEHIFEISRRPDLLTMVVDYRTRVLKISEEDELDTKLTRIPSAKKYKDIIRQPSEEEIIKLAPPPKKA
UniProt P31321, sequence (P31321 whole entry, looked up): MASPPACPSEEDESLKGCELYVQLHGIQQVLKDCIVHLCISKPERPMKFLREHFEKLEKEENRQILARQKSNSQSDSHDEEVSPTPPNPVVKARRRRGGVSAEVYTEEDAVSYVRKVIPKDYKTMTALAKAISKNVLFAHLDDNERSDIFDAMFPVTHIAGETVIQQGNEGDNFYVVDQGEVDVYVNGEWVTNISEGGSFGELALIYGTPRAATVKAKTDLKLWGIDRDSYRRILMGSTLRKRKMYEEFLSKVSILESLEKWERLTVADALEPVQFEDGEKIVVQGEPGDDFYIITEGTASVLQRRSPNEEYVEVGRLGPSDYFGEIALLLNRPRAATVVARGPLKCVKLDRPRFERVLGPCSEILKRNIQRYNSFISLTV

Target | log2 fold change [1] | log2 fold change (filanesib) | log2 fold change (zotarolimus) | log2 fold change (idasanutlin) | log2 fold change (alisertib) | log2 fold change [2] | log2 fold change (gefitinib) | log2 fold change [3] | log2 fold change (lapatinib) | log2 fold change (pictilisib) | log2 fold change [4] | log2 fold change (crizotinib) | log2 fold change [5] | log2 fold change [6] | log2 fold change (duvelisib) | log2 fold change (gandotinib) | log2 fold change (tozasertib) | log2 fold change [7] | log2 fold change (doramapimod) | log2 fold change (ispinesib)
PCLAF (UniProt Q15004) | -0.115 | 0.158 | -0.172 | 0.066 | -0.035 | -0.018 | -0.057 | -0.162 | 0.033 | -0.015 | -0.175 | 0.027 | -0.19 | 0.052 | -0.022 | -0.07 | -0.03 | -0.097 | 0.022 | 0.079
POLR3B (UniProt Q9NW08) | 0.026 | 0.065 | 0.075 | 0.008 | -0.086 | 0.08 | 0.105 | -0.135 | 0.008 | -0.019 | 0.038 | -0.111 | -0.004 | 0.034 | 0.007 | -0.07 | 0.101 | 0.085 | 0.03 | -0.183
PTTG1 (UniProt O95997) | 0.011 | 0.052 | -0.077 | -0.011 | -0.022 | -0.156 | -0.048 | -0.058 | -0.013 | -0.07 | -0.093 | -0.012 | -0.085 | -0.044 | 0.068 | -0.108 | -0.015 | 0.021 | 0.076 | -0.034
PDS5B (UniProt Q9NTI5) | 0.065 | 0.104 | 0.037 | -0.07 | -0.05 | -0.188 | 0.123 | 0.078 | -0.206 | 0.066 | 0.03 | -0.229 | 0.222 | 0.041 | 0.004 | -0.149 | -0.604 (active) | 0.208 | -0.074 | -0.225
PRKAR1B (UniProt P31321) | 0.1 | 0.034 | 0.011 | -0.099 | 0.02 | 0.027 | 0.051 | -0.162 | 0.004 | 0.199 | 0.137 | 0.132 | 0.071 | 0.123 | 0.199 | 0.095 | 0.136 | -0.011 | -0.03 | -0.072
PRKAR2B (UniProt P31323) | -0.032 | 0.06 | 0.153 | 0.05 | -0.007 | -0.63 (active) | -0.026 | -0.024 | 0.048 | -0.056 | -0.026 | -0.108 | -0.067 | -0.136 | 0.007 | -0.271 | 0.026 | 0.112 | 0.073 | -0.001
PARL (UniProt Q9H300) | -0.061 | -0.091 | -0.034 | -0.068 | -0.016 | -0.2 | 0.038 | 0.08 | 0.04 | 0.011 | -0.004 | -0.036 | 0.186 | -0.011 | 0.03 | 0.025 | -0.017 | -0.035 | -0.009 | -0.193
PEX7 (UniProt O00628) | 0.013 | -0.063 | 0.058 | -0.002 | -0.01 | -0.09 | -0.003 | 0.072 | -0.032 | 0.055 | -0.011 | -0.037 | 0.121 | 0.024 | 0.04 | -0.005 | -0.042 | 0.145 | 0.002 | -0.078
PML (UniProt P29590) | -0.043 | 0.014 | 0.041 | 0.003 | -0.022 | -0.026 | -0.015 | -0.081 | 0.024 | 0.119 | -0.011 | 0.017 | 0.025 | -0.027 | 0.072 | -0.019 | 0.07 | -0.051 | -0.054 | -0.027
PDLIM7 (UniProt Q9NR12) | 0.055 | 0.014 | 0.014 | -0.042 | -0.06 | 0.03 | -0.104 | 0.012 | 0.012 | -0.046 | -0.01 | -0.075 | -0.002 | -0.05 | 0.019 | 0.026 | -0.002 | 0.004 | 0.012 | -0.075
PDE12 (UniProt Q6L8Q7) | 0.359 (active) | -0.052 | 0.044 | -0.052 | -0.051 | 0.014 | -0.01 | -0.003 | -0.007 | 0.074 | 0.047 | 0.032 | 0.088 | -0.133 | 0.069 | 0.027 | -0.007 | 0 | -0.027 | 0.065
POMP (UniProt Q9Y244) | 0.175 | 0.082 | 0.012 | 0.115 | -0.153 | -0.016 | 0.076 | -0.03 | -0.022 | 0.031 | -0.086 | -0.059 | -0.023 | -0.076 | 0.055 | 0.027 | 0.001 | -0.245 | -0.143 | 0.108
PHKG2 (UniProt P15735) | 0.014 | -0.01 | -0.051 | 0.007 | -0.026 | 0.219 | -0.063 | 0.015 | 0.105 | -0.055 | 0.015 | 0 | -0.097 | 0.053 | -0.077 | -0.017 | -0.134 | -0.006 | 0.044 | 0.018
PEA15 isoform 2 (UniProt Q15121) | 0.011 | -0.079 | 0.05 | -0.02 | -0.047 | -0.009 | 0 | -0.015 | -0.003 | 0.03 | 0.012 | 0.136 | 0.141 | -0.048 | 0.074 | -0.073 | 0.103 | 0.048 | 0.003 | 0.034
PCK2 (UniProt Q16822) | -0.339 (active) | -0.007 | 0.045 | -0.044 | -0.035 | 0.024 | -0.025 | 0.027 | -0.045 | 0.011 | 0.009 | 0.17 | 0.01 | -0.098 | 0.064 | 0 | 0 | -0.012 | 0 | 0.076
PMPCA (UniProt Q10713) | -0.041 | 0.013 | 0.035 | -0.1 | -0.089 | -0.02 | 0.043 | 0.009 | -0.023 | 0.018 | 0.006 | -0.014 | 0.033 | -0.07 | 0.055 | -0.076 | -0.022 | -0.011 | 0.028 | -0.043
